Data taken from PubChem BioAssay AID1159580 (chemical genetic matrix, 2015).
About 2,000 (36%) of roughly 5,500 compounds were called active. Another 18% or so got no clear call; they are omitted. Cut-off read from the data, not from the text of the source: active = normalized growth mostly below about 0.91 (no sharp cut-off); inconclusive = no clear call, values can overlap the other calls; inactive = mostly above about 0.92. The list shows a part of the results.

Assay: chemical genetic growth profiling, strain panel (AID 1159580);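 note: tested at 20 µM; growth read once vehicle control cultures reached saturation at 30 °C; 1 = growth at the plate median or of vehicle wells; lower values mean less growth of the strain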
Conditions: S. cerevisiae deletion strains, growth OD
[1] = locus YDL101C, strain DUN1, hits give low values
[2] = locus YHR030C, strain SLT2, hits give low values

Measured: normalized growth

CCCc1cc(=O)c2ccc(O)cc2o1
inactive: locus YAL013W, strain DEP1, hits give low values 0.975 | locus YBR229C, strain ROT2, hits give low values 1 | locus YCL061C, strain MRC1, hits give low values 0.976 | [1] 0.947 | locus YDL134C, strain PPH21, hits give low values 0.996 | locus YDR150W, strain NUM1, hits give low values 0.967 | locus YEL061C, strain CIN8, hits give low values 1 | locus YGR078C, strain PAC10, hits give low values 0.969 | [2] 0.919 | locus YHR087W, strain rtc3, hits give low values 1.03 | locus YJR043C, strain POL32, hits give low values 1 | locus YJR075W, strain HOC1, hits give low values 1.01 | locus YLR039C, strain RIC1, hits give low values 0.957 | locus YLR058C, strain SHM2 (second series), hits give low values 0.986 | locus YLR085C, strain ARP6, hits give low values 0.964 | locus YLR262C, strain YPT6, hits give low values 1.01 | locus YML094W, strain GIM5, hits give low values 1.02 | locus YMR219W, strain ESC1, hits give low values 0.998 | locus YMR263W, strain SAP30, hits give low values 0.995 | locus YNL128W, strain TEP1, hits give low values 0.97 | locus YNL153C, strain GIM3, hits give low values 0.993 | locus YNL298W, strain CLA4 (second series), hits give low values 0.971 | locus YNL322C, strain KRE1, hits give low values 0.966 | locus YNR030W, strain Alg12, hits give low values 0.985 | locus YOL006C, strain TOP1, hits give low values 0.933 | locus YPL055C, strain LGE1, hits give low values 1.05 | locus YPL241C, strain CIN2, hits give low values 0.988 | locus YPR135W, strain CTF4, hits give low values 0.943

Cc1c(Cc2ccc(F)cc2)c(=O)oc2cc(O)ccc12
inactive: locus YAR019C, strain CDC15, hits give low values 0.973 | locus YBL105C, strain PKC1, hits give low values 0.986 | locus YBR135W, strain CKS1, hits give low values 0.98 | locus YBR136W, strain MEC1, hits give low values 0.963 | locus YBR160W, strain CDC28, hits give low values 0.981 | locus YDL017W, strain CDC7, hits give low values 0.983 | locus YDL028C, strain MPS1, hits give low values 0.976 | [1] 0.979 | locus YDL108W, strain KIN28, hits give low values 0.978 | locus YDL132W, strain cdc53, hits give low values 0.978 | locus YDL214C, strain PRR2, hits give low values 0.967 | locus YDR052C, strain DBF4, hits give low values 0.987 | locus YDR054C, strain cdc34, hits give low values 0.975 | locus YDR226W, strain ADK1, hits give low values 0.987 | locus YDR477W, strain SNF1, hits give low values 0.971 | locus YER123W, strain YCK3, hits give low values 0.99 | locus YER133W, strain GLC7, hits give low values 0.977 | locus YFL009W, strain cdc4, hits give low values 0.973 | locus YFL029C, strain CAK1, hits give low values 0.97 | locus YFR003C, strain YPI1, hits give low values 0.985 | locus YFR019W, strain FAB1, hits give low values 0.988 | locus YFR028C, strain CDC14, hits give low values 0.972 | locus YGR040W, strain KSS1, hits give low values 0.954 | locus YGR052W, strain FMP48, hits give low values 1.02 | locus YGR092W, strain DBF2, hits give low values 0.944 | locus YHR079C, strain IRE1, hits give low values 0.91 | locus YHR082C, strain KSP1, hits give low values 0.968 | locus YHR205W, strain SCH9, hits give low values 0.958 | locus YIL147C, strain SLN1, hits give low values 0.983 | locus YJL095W, strain BCK1, hits give low values 0.923 | locus YJL128C, strain PBS2, hits give low values 0.956 | locus YJL157C, strain FAR1, hits give low values 0.966 | locus YJR016C, strain ILV3, hits give low values 0.982 | locus YJR066W, strain TOR1 (second series), hits give low values 0.976 | locus YJR066W, strain TOR1, hits give low values 0.957 | locus YKL048C, strain ELM1, hits give low values 0.969 | locus YKL067W, strain YNK1, hits give low values 0.979 | locus YKL101W, strain HSL1, hits give low values 0.967 | locus YKL193C, strain SDS22, hits give low values 0.976 | locus YKL203C, strain TOR2, hits give low values 1.01 | locus YLR113W, strain HOG1, hits give low values 0.903 | locus YLR133W, strain CKI1, hits give low values 0.968 | locus YLR403W, strain SFP1, hits give low values 0.969 | locus YML070W, strain DAK1, hits give low values 0.999 | locus YMR001C, strain CDC5, hits give low values 0.978 | locus YMR205C, strain PFK2 (second series), hits give low values 0.974 | locus YMR277W, strain FCP1, hits give low values 0.974 | locus YNL006W, strain LST8, hits give low values 0.975 | locus YNL020C, strain ARK1, hits give low values 0.96 | locus YNL161W, strain CBK1, hits give low values 0.974 | locus YNL183C, strain NPR1, hits give low values 0.939 | locus YNL207W, strain RIO2, hits give low values 0.97 | locus YNL222W, strain SSU72, hits give low values 0.976 | locus YNL307C, strain MCK1 (second series), hits give low values 0.984 | locus YOL078W, strain AVO1, hits give low values 0.973 | locus YOL136C, strain PFK27, hits give low values 0.964 | locus YOR061W, strain CKA2, hits give low values 0.957 | locus YOR119C, strain RIO1, hits give low values 0.977 | locus YOR231W, strain MKK1, hits give low values 0.926 | locus YOR329C, strain SCD5, hits give low values 0.979 | locus YPL031C, strain PHO85, hits give low values 0.947 | locus YPL153C, strain RAD53, hits give low values 0.962 | locus YPL204W, strain HRR25, hits give low values 0.98 | locus YPL209C, strain IPL1, hits give low values 0.982 | locus YPL256C, strain CLN2, hits give low values 0.899 | locus YPR025C, strain CCL1, hits give low values 0.977 | locus YPR106W, strain ISR1, hits give low values 0.984 | locus YPR111W, strain DBF20, hits give low values 0.971 | strain NNK1, hits give low values 0.984 | strain TSCII, hits give low values 0.978
active: [2] 0.83
